Common to all, as to experiment: PBM; 200 nM protein, PBS
What all share (conditions): dsDNA, one strand shown

Assay [1] has as its target ALX1 (Homo sapiens, UniProt Q15699 118-204, L144V).
The target of assay [2] is ALX1 (Homo sapiens, UniProt Q15699 118-204, L144R).
Assay [3] addresses ALX1 (Homo sapiens, UniProt Q15699 118-204).
Assay [4] addresses ALX3 (Homo sapiens, UniProt O95076 139-225, N203Q).
Assay [5] has as its target HOXD13 (Homo sapiens, UniProt P35453 263-343, T313R).
Assay [6] concerns the target HOXD13 (Homo sapiens, UniProt P35453 263-343).
The target in assay [7] is ALX3 (Homo sapiens, UniProt O95076 139-225).
Sequence of ALX3 (Homo sapiens, UniProt O95076 139-225) (O95076 139-225): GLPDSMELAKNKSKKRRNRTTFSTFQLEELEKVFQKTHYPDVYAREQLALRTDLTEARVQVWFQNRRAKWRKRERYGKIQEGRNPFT
For assay [8], the target named is ALX3 (Homo sapiens, UniProt O95076 139-225, L168Q).
Sequence of ALX3 (Homo sapiens, UniProt O95076 139-225, L168Q) (O95076 139-225 L168Q): as the sequence (O95076 139-225) above, with L30Q counted along it
For assay [9], the target named is HOXD13 (Homo sapiens, UniProt P35453 263-343, T313A).
Sequence of HOXD13 (Homo sapiens, UniProt P35453 263-343, T313A) (P35453 263-343 T313A): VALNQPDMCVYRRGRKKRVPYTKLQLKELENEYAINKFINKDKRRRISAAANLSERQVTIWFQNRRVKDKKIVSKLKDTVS
Assay [10] deals with ALX3 (Homo sapiens, UniProt O95076 139-225, L168V).
Sequence of ALX3 (Homo sapiens, UniProt O95076 139-225, L168V) (O95076 139-225 L168V): as the sequence (O95076 139-225) above, with L30V counted along it
Assay [11] deals with ALX3 (Homo sapiens, UniProt O95076 139-225, N203S).
Sequence of ALX3 (Homo sapiens, UniProt O95076 139-225, N203S) (O95076 139-225 N203S): as the sequence (O95076 139-225) above, with N65S counted along it

Sequence of ALX1 (Homo sapiens, UniProt Q15699 118-204, L144R) (Q15699 118-204 L144R): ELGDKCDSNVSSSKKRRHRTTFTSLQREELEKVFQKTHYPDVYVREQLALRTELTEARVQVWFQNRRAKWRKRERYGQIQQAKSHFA
Sequence of ALX1 (Homo sapiens, UniProt Q15699 118-204) (Q15699 118-204): as the sequence (Q15699 118-204 L144R) above, with R27L counted along it
Sequence of ALX1 (Homo sapiens, UniProt Q15699 118-204, L144V) (Q15699 118-204 L144V): as the sequence (Q15699 118-204 L144R) above, with R27V counted along it
Sequence of ALX3 (Homo sapiens, UniProt O95076 139-225, N203Q) (O95076 139-225 N203Q): as the sequence (O95076 139-225) above, with N65Q counted along it
Sequence of HOXD13 (Homo sapiens, UniProt P35453 263-343) (P35453 263-343): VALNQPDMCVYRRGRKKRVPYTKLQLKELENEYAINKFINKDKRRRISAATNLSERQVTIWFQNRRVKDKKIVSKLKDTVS
Sequence of HOXD13 (Homo sapiens, UniProt P35453 263-343, T313R) (P35453 263-343 T313R): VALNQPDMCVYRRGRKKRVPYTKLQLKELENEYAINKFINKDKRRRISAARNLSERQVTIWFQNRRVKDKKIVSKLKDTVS

Consider ATTTGTAA, for which the binding signal in assay [1] is 9.13 upbm affinity estimate (log intensity, higher = more binding, comparable within an allelic series); in assay [2], 8.97 upbm affinity estimate (log intensity, higher = more binding, comparable within an allelic series); in [3], 9.47 upbm affinity estimate (log intensity, higher = more binding, comparable within an allelic series).

Regarding CCTCAATC, the binding signal was 7.8 upbm affinity estimate (log intensity, higher = more binding, comparable within an allelic series) in assay [1]; 7.78 upbm affinity estimate (log intensity, higher = more binding, comparable within an allelic series) in [2]; 7.96 upbm affinity estimate (log intensity, higher = more binding, comparable within an allelic series) in [3].

Turning to GGAGAAAC, the binding signal in assay [1] was 6.41 upbm affinity estimate (log intensity, higher = more binding, comparable within an allelic series); in [2] it was 6.7 upbm affinity estimate (log intensity, higher = more binding, comparable within an allelic series); in assay [3] it was 6.58 upbm affinity estimate (log intensity, higher = more binding, comparable within an allelic series).

Regarding CACTATTA, the binding signal is 9.26 upbm affinity estimate (log intensity, higher = more binding, comparable within an allelic series) in assay [1]; 9.02 upbm affinity estimate (log intensity, higher = more binding, comparable within an allelic series) in assay [2]; 9.61 upbm affinity estimate (log intensity, higher = more binding, comparable within an allelic series) in assay [3].

For the sequence CCGTATTA, the binding signal in [1] is 8.94 upbm affinity estimate (log intensity, higher = more binding, comparable within an allelic series); in [2], 8.73 upbm affinity estimate (log intensity, higher = more binding, comparable within an allelic series); in assay [3], 9.27 upbm affinity estimate (log intensity, higher = more binding, comparable within an allelic series).

On to CACAGAGC, for which the binding signal is 6.53 upbm affinity estimate (log intensity, higher = more binding, comparable within an allelic series) in assay [1]; 6.53 upbm affinity estimate (log intensity, higher = more binding, comparable within an allelic series) in [2]; 6.59 upbm affinity estimate (log intensity, higher = more binding, comparable within an allelic series) in [3].

Consider AGCGCAGC, for which the binding signal is 6.5 upbm affinity estimate (log intensity, higher = more binding, comparable within an allelic series) in assay [1]; 6.49 upbm affinity estimate (log intensity, higher = more binding, comparable within an allelic series) in assay [2]; 6.42 upbm affinity estimate (log intensity, higher = more binding, comparable within an allelic series) in assay [3].

With ACTTATTA, the binding signal in assay [4] is 8.57 upbm affinity estimate (log intensity, higher = more binding, comparable within an allelic series).

With CCTTTAAC, the binding signal is 8.41 upbm affinity estimate (log intensity, higher = more binding, comparable within an allelic series) in assay [1]; 8.36 upbm affinity estimate (log intensity, higher = more binding, comparable within an allelic series) in assay [2]; 8.65 upbm affinity estimate (log intensity, higher = more binding, comparable within an allelic series) in assay [3].

On to CAATATTC, for which the binding signal was 8.3 upbm affinity estimate (log intensity, higher = more binding, comparable within an allelic series) in assay [1]; 8.42 upbm affinity estimate (log intensity, higher = more binding, comparable within an allelic series) in assay [2]; 8.48 upbm affinity estimate (log intensity, higher = more binding, comparable within an allelic series) in assay [3].

On to AAGGCGTG, for which the binding signal was 6.54 upbm affinity estimate (log intensity, higher = more binding, comparable within an allelic series) in [1]; 6.5 upbm affinity estimate (log intensity, higher = more binding, comparable within an allelic series) in [2]; 6.55 upbm affinity estimate (log intensity, higher = more binding, comparable within an allelic series) in [3].

AATCCACA: the binding signal in assay [1] is 8.17 upbm affinity estimate (log intensity, higher = more binding, comparable within an allelic series); in assay [3] it was 8.4 upbm affinity estimate (log intensity, higher = more binding, comparable within an allelic series).

On to AATGAATG, for which the binding signal was 9.18 upbm affinity estimate (log intensity, higher = more binding, comparable within an allelic series) in assay [1]; 9 upbm affinity estimate (log intensity, higher = more binding, comparable within an allelic series) in assay [2]; 9.33 upbm affinity estimate (log intensity, higher = more binding, comparable within an allelic series) in assay [3].

On to GTTATACA, for which the binding signal in assay [1] is 8.24 upbm affinity estimate (log intensity, higher = more binding, comparable within an allelic series); in assay [2], 8.23 upbm affinity estimate (log intensity, higher = more binding, comparable within an allelic series); in [3], 8.43 upbm affinity estimate (log intensity, higher = more binding, comparable within an allelic series).

With CTGCTAGC, the binding signal in assay [1] is 6.36 upbm affinity estimate (log intensity, higher = more binding, comparable within an allelic series); in assay [2], 6.39 upbm affinity estimate (log intensity, higher = more binding, comparable within an allelic series); in assay [3] it was 6.42 upbm affinity estimate (log intensity, higher = more binding, comparable within an allelic series).

Turning to GCTTCGAC, the binding signal in assay [4] is 7.77 upbm affinity estimate (log intensity, higher = more binding, comparable within an allelic series); in assay [5] it was 9.46 upbm affinity estimate (log intensity, higher = more binding, comparable within an allelic series); in [6] it was 9.32 upbm affinity estimate (log intensity, higher = more binding, comparable within an allelic series); in [7] it was 7.65 upbm affinity estimate (log intensity, higher = more binding, comparable within an allelic series); in assay [8], 7.79 upbm affinity estimate (log intensity, higher = more binding, comparable within an allelic series); in [9] it was 9.54 upbm affinity estimate (log intensity, higher = more binding, comparable within an allelic series). Also, the binding signal was 7.79 upbm affinity estimate (log intensity, higher = more binding, comparable within an allelic series) in [10] and 7.83 upbm affinity estimate (log intensity, higher = more binding, comparable within an allelic series) in [11].

Regarding ATTTATCG, the binding signal in [1] is 8.96 upbm affinity estimate (log intensity, higher = more binding, comparable within an allelic series); in assay [2], 8.71 upbm affinity estimate (log intensity, higher = more binding, comparable within an allelic series); in assay [3] it was 9.21 upbm affinity estimate (log intensity, higher = more binding, comparable within an allelic series).

The record behind these values is publication PMC11006913.
